ADAM17 inh = ADAM17 inhibitors, primary screen, biochemical, QFRET. 370,000 tested, 0.83% active. inhibition, % at 6.95 µM. recombinant ADAM17, EDANS/DABCYL FRET peptide cleavage. Disintegrin and metalloproteinase domain-containing protein 17 (Homo sapiens), P78536;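 active = inhibition above the mean of compounds lying between control limits plus 3 SD, set per campaign, cut at about 8.5% in these data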;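 also: 0% = DMSO-only wells as the low control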
PLC-beta3 inh = human PLC-beta3 inhibitors, primary screen, biochemical, fluorescence; Purified PLC-beta3, fluorogenic substrate; AID 720704, 2013; 370,000 tested, 0.18% active; inhibition, % at 12.2 µM; 1-phosphatidylinositol 4,5-bisphosphate phosphodiesterase beta-3 (Homo sapiens), Q01970; in the data active = inhibition above about 11%;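 also: 0% = median of compound wells on plate and 100% = full blocker control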
PLC-gamma1 inh = PLC-gamma1 enzyme inhibitors, primary screen, biochemical, fluorescence, purified enzyme; 1-phosphatidylinositol 4,5-bisphosphate phosphodiesterase gamma-1 (Homo sapiens), P19174; fluorogenic substrate; inhibition, % at 12.2 µM; 370,000 tested, 0.84% active; AID 720700, 2013; in the data active = inhibition above about 9.5%
KLK7 zymogen act = proKLK7 zymogen activators, primary screen, biochemical, fluorescence intensity | 370,000 tested, 0.9% active | purified proKLK7, EDANS-DABCYL substrate fluorescence; 100% is mature enzyme control, 0% vehicle | Kallikrein-7 (Homo sapiens), P49862 | activation, % at 7 µM;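 active = activation above the mean of all tested compounds plus 3 SD, computed per campaign excluding outliers beyond control limits, cut at about 13% in these data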
ADAM10 inh = human ADAM10 inhibitors, primary screen, biochemical, QFRET, HTS; inhibition, % at 7 µM; 370,000 tested, 0.62% active; Disintegrin and metalloproteinase domain-containing protein 10 (Homo sapiens), O14672; recombinant ADAM10, EDANS/DABCYL FRET peptide cleavage, 3 h;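 active = inhibition above a per-campaign cutoff equal to the mean of compounds falling between control-based bounds plus 3 SD, cut at about 20% in these data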;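 also: 0% = DMSO wells while the 100% control is not disclosed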
ADAM10 confirm = human ADAM10 inhibitors, confirmation, biochemical, QFRET, triplicate; 2,100 tested, 1% active; inhibition, % at 6.95 µM; AID 743208, 2013; shares compounds with ADAM10 inh; ADAM10 QFRET peptide cleavage, EDANS fluorescence;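 active = inhibition above about 20% chosen separately for each screening run, limit read from the data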;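 also: 0% = DMSO wells and 100% = marimastat wells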
ADAM17 counter = ADAM17 inhibitors, counter-screen for ADAM10 exosite inhibitor project, biochemical, QFRET, high throughput; shares compounds with ADAM10 inh; ADAM17 QFRET peptide cleavage, EDANS fluorescence; 2,100 tested, 0.5% active; inhibition, % at 6.95 µM;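 active = mean triplicate inhibition above the solvent-only control wells' mean plus 3 SD, cut at about 12% in these data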;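 also: 0% = DMSO wells and 100% = marimastat wells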
ADAM10 ctr = ADAM10 inhibitors, counter-screen for ADAM17 exosite inhibitor project, biochemical, FRET, human ADAM10; shares compounds with ADAM17 inh; recombinant ADAM10, EDANS/DABCYL FRET peptide cleavage, 3 h; inhibition, % at 6.95 µM; 2,900 tested, 47% active;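 active = mean inhibition over the triplicate runs exceeds the activity threshold set in the earlier primary screen, cut at about 20% in these data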;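 also: 0% = DMSO wells and 100% = marimastat wells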
ADAM17 confirm = ADAM17 inhibitors, hit retest, confirmation, biochemical, QFRET peptide cleavage | shares compounds with ADAM17 inh | recombinant ADAM17, EDANS/DABCYL QFRET peptide cleavage | inhibition, % at 6.95 µM | 2,900 tested, 65% active | AID 743257, 2014;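 active = mean inhibition across replicates above the hit cutoff set in the primary screen, cut at about 8.5% in these data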;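 also: 0% = DMSO wells and 100% = marimastat wells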
Starred values were filed as active, the others as inactive. Sampled rows, rich in hits. Any-hit rate of the full collection: about 2.9%.

Cc1ccc(C(=O)Nc2cccc([N+](=O)[O-])c2)cc1S(=O)(=O)Nc1ccc(NC(=O)c2ccccc2)cc1 was read as ADAM17 inh 15.4*, PLC-beta3 inh 2.9, PLC-gamma1 inh 2.5, KLK7 zymogen act -0.1, ADAM10 inh 37.2*, ADAM10 confirm 5.6, ADAM17 counter 1.5, ADAM10 ctr 35.2* and ADAM17 confirm 22.6*.
`CCC(C(=O)OCC(=O)Nc1ccc(SC(F)F)cc1)c1ccccc1` (stereo not drawn) gave ADAM17 inh 12.2*, PLC-beta3 inh 2.0, PLC-gamma1 inh 3.7, KLK7 zymogen act -0.2, ADAM10 inh 28.6*, ADAM10 confirm 4.6, ADAM17 counter 2.5, ADAM10 ctr 43.0* and ADAM17 confirm 23.4*.
`Cc1cccc(-c2cccc3c4c([nH]c23)[C@@H]2C[C@H](N(C)C(=O)c3ccccc3C)[C@H]([C@H](C)O)CN2CC4)c1` gave ADAM17 inh -18.7, PLC-beta3 inh -160.4, PLC-gamma1 inh -130.7, KLK7 zymogen act 1.8 and ADAM10 inh -71.4.
O=S(=O)(Nc1ccccc1)c1ccc(Oc2ncc(C(F)(F)F)cc2Cl)cc1 was read as ADAM17 inh 12.2*, PLC-beta3 inh 0.0, PLC-gamma1 inh -3.8, KLK7 zymogen act 0.5, ADAM10 inh 28.7*, ADAM10 confirm 5.0, ADAM17 counter 2.1, ADAM10 ctr 35.1* and ADAM17 confirm 18.6*.
For CCCCCC(=O)N1C[C@H](n2cc(-c3ccc(F)cc3)nn2)[C@@H](O)C[C@@H]1c1ccc(Cl)cc1 the results were ADAM17 inh 12.8*, PLC-beta3 inh 0.8, PLC-gamma1 inh -1.2, KLK7 zymogen act 0.8, ADAM10 inh 30.9*, ADAM10 confirm 7.0, ADAM17 counter 1.9, ADAM10 ctr 26.1* and ADAM17 confirm 13.2*.
Cc1cccc(C)c1N(CC(=O)Nc1cc(Cl)ccc1Oc1ccccc1)S(C)(=O)=O was read as ADAM17 inh 8.8*, PLC-beta3 inh -1.1, PLC-gamma1 inh 1.7, KLK7 zymogen act -0.1, ADAM10 inh 30.3*, ADAM10 confirm 6.4, ADAM17 counter 2.9, ADAM10 ctr 26.4* and ADAM17 confirm 15.7*.
Screening CC(C)(C)OC(=O)NCCCC[C@H](NC(=O)c1nc[nH]c1C(=O)NCC(=O)OCc1ccccc1)C(=O)OC(C)(C)C returned ADAM17 inh 11.1*, PLC-beta3 inh 0.5, PLC-gamma1 inh 2.8, KLK7 zymogen act 0.4, ADAM10 inh 23.7*, ADAM10 confirm 2.0, ADAM17 counter 0.1, ADAM10 ctr 24.9* and ADAM17 confirm 17.9*.
`c1ccc(CSc2nccc(-c3ccco3)n2)cc1` gave ADAM17 inh -1.8, PLC-beta3 inh -8.5, PLC-gamma1 inh 1.0, KLK7 zymogen act -0.2 and ADAM10 inh -6.6.

High-throughput results: PubChem BioAssay, The Scripps Research Institute Molecular Screening Center
